Bioassay records: PubChem BioAssay, National Center for Advancing Translational Sciences (NCATS)
EPAC1 ag val – human EPAC1 agonism, validation; O95398; EPAC1 Rap1b BODIPY-GDP exchange, fluorescence; Potency, µM, inactives show max response, positive = active, usual class: activators; actives 1% (n = 16,000); AID 1645883; further: nearly all actives have a fitted effect of over 70% in size
Target sequence (O95398 whole entry, looked up): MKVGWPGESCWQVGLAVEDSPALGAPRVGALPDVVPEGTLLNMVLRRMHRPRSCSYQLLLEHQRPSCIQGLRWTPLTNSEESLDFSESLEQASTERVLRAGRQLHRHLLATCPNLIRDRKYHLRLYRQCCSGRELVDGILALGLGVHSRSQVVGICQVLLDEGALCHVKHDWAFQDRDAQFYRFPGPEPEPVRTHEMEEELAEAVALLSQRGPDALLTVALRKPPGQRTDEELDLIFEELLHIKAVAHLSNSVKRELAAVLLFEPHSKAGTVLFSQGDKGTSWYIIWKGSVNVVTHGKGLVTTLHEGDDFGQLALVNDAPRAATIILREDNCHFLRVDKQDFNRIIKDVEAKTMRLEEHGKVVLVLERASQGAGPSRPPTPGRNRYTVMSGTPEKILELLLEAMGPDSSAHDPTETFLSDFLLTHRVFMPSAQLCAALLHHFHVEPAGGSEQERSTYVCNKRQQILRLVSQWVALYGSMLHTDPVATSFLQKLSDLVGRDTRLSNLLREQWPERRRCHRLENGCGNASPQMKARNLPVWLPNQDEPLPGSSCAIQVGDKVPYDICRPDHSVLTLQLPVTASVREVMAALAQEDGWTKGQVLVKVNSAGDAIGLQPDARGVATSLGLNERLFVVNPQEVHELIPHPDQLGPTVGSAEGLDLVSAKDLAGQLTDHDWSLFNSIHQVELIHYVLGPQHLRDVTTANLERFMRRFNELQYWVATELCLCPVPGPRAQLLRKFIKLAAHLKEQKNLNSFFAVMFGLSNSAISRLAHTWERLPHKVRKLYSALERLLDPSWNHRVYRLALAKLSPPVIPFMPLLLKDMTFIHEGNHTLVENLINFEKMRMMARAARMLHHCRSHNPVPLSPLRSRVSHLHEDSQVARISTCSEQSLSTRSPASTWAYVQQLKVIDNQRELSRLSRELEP
EPAC2 ant val – human EPAC2 antagonism, validation; actives 1.7% (n = 16,000); Potency, µM (doses to about 112 µM), inactives show at the top dose activity, negative = inhibition, actives largely listed as inhibitors; AID 1645886; EPAC2 Rap1B BODIPY-GDP exchange, fluorescence; Q8WZA2;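 further: 100% = activation by cAMP agonist control; nearly all actives have a fitted effect of over 40% in size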
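Fluorescent exchange read-out: 100 nM EPAC2 with 250 nM RAP1B–BODIPY-GDP and 50 uM GDP; BODIPY-GDP release lowers fluorescence. Read at 480/540 nm every 5 min for 30 min at room temperature; normalized to 6.5 mM cAMP.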
The depositor's hits bear a star; ? = inconclusive; ! = a repeat was not active; [ ] = remark or other dose. Rows were chosen to be rich in hits. Some 3.1% of all compounds tested hit in one or more screens of this group. The call rests on the fitted dose curve; in most records, active means well fitted curve in the direction sought with a large enough effect; inconclusive means small, poorly fitted or top-dose-only effect, or another doubt; inactive means no such curve, though single readings can be large; an effect the other way counts as inactive or inconclusive. Unless noted, on the % scale 0 is the no-effect control and ±100 the full control effect; potency means the concentration at half of the fitted maximal effect.

SMILES	EPAC1 ag val	EPAC2 ant val
c1ccc(C2CC2)c(OCC2=NCCN2)c1	4%	?
C[C@]12CC[C@H]3[C@@H](CCC4=C(O)C(=O)CC[C@@H]43)[C@@H]1CC[C@@H]2OC(=O)CCC1CCCC1	9%	4%
CCCCCCCCCCCCCCCC[N+](C)(C)C	-47%	40µM*!
CC[C@]1(O)CC(O[C@@H]2CC(N(C)C)C(O)C(C)O2)c2c(cc3c(c2O)C(=O)c2c(O)cccc2C3=O)C1C(=O)OC (stereo partly specified)	?	21%
CCCCCCCCCc1ccc(O)cc1	?	45µM*
C#CCN1C(C)=C(C(=O)CCO)[C@@H](c2cccc(-n3oo3)c2)C(C(=O)OC)=C1C	?	20µM*
CCCCC/C=C\C/C=C\CCCCCCCC(=O)NCCO	-7%	?
O=C1c2ccccc2-c2cccc3cccc1c23	112µM*	3%
C[C@@]1(CO)[C@H](O)CC[C@@]2(C)[C@H]1CC[C@H]1C[C@@H]3C[C@@]12CC[C@]3(O)CO	-62%	63µM*
COc1ccc(/C=C/c2cc(O)cc(O)c2)cc1	5%	-10%
NCCc1ccc(O)cc1	5%	-20%
Nc1ccccc1C(=O)O	-7%	-1%
COc1cccc2c1cc([N+](=O)[O-])c1c(C(=O)O)cc3c(c12)OCO3	-6%	-20%[151 µM]
CCCN(CCC)c1c([N+](=O)[O-])cc(S(N)(=O)=O)cc1[N+](=O)[O-]	-121%	40µM*
CCCCCC[C@H]1C(=O)O[C@H](C)[C@H](NC(=O)c2cccc(NC=O)c2O)C(=O)O[C@@H](C)[C@@H]1OC(=O)CC(C)C	-67%	45µM*
COc1cc2occc2c2oc(=O)ccc12	?	15%
COc1cc2c(cc1-c1cc3cc4ccoc4cc3oc1=O)OCO2	5%	1.3µM*
CC[C@@]1(O)CC(O)c2c(cc3c(c2O)C(=O)c2c(O)ccc(O)c2C3=O)C1C(=O)OC (stereo partly specified)	112µM*	38%
CCC(C)(C)c1ccc(O)cc1	-17%	-11%
COC(=O)C(Cl)C(=O)OC	3%	27%
COC(=O)N1CCN(C(=O)Cc2ccc(Cl)c(Cl)c2)[C@H](CN2CCCC2)C1	4%	-29%
O=C1C(I)=CC(=C(c2cc(I)c(O)c(I)c2)c2ccccc2C(=O)O)C=C1I	7%	45µM*!
COC(=O)[C@@H](N)CCCN/C(N)=N/[N+](=O)[O-]	-8%	-1%
CC(C)(C)CC(C)(C)c1ccc(O)cc1	-211%	56µM*
O=Cc1ccco1	-26%	-25%
SMILES	EPAC1 ag val	EPAC2 ant val
CC1(C)[C@H](C=C(Cl)Cl)[C@H]1C(=O)OCc1c(F)c(F)cc(F)c1F	-6%	-22%
CCCCN(CC)c1c([N+](=O)[O-])cc(C(F)(F)F)cc1[N+](=O)[O-]	?	-33%
CC(C)NC(C)C	-5%	-4%
CN1C(=O)NC(=O)C(C)(C2=CCCCC2)C1=O (stereo unspecified)	?	40%
CCCCCCCCCC(CC)c1ccc(S(=O)(=O)O)cc1 (stereo unspecified)	-196%	56µM*!
CC(Cc1ccc2c(c1)OCO2)NO (stereo unspecified)	-5%	5%[239 µM]
c1cncc(C2CCCN2)c1 (stereo unspecified)	-6%	-20%
CCC(OC(C)=O)C(CC(C)NC)(c1ccccc1)c1ccccc1 (stereo unspecified)	3%	-5%[239 µM]
CCOC(=O)[C@]12Cc3cc(OC)c(OC)cc3[C@H]1N(Cc1ccccc1)C(=O)c1ccccc12	-42%	-3%
CN1[C@@H]2CC[C@H]1CC(O[C@@H](c1ccccc1)c1ccc(Cl)cc1)C2 (stereo partly specified)	-1%	-22%
NC[C@H](CS(=O)(=O)O)c1ccc(Cl)cc1	2%	-17%
Cc1c(O)c(O)cc2c1CC=C1[C@]3(C)CC[C@]4(C)CC[C@@](C)(C(=O)O)CC4[C@]3(C)CC[C@]12C (stereo partly specified)	-31%	-7%
CCOP(=S)(OCC)SCn1c(=O)oc2cc(Cl)ccc21	5%	32µM*
CCOC(=O)[C@]12Cc3ccsc3[C@H]1N(Cc1ccccc1)C(=O)c1ccccc12	?	56µM*
O=C1CS[C@@H](c2ccccc2Cl)c2cc(Cl)ccc2N1	6%	32µM*
O=C(O)[C@@H]1CSC(c2cccnc2)N1 (stereo partly specified)	-13%	21%
O=C(Oc1ccccc1)N1CCC2(CC1)CN(Cc1ccncc1)C2	?	-29%
CCCCCCCCCC[N+](C)(C)CCCCCCCCCC	-78%	-29%
CC(=O)O.CC(=O)O.[Cd]	?	-10%
C[C@]12CC[C@H]3[C@@H](C[C@H](F)C4=CC(=O)CC[C@@]43C)[C@@H]1CC[C@@H]2O	-15%	-12%
C=CCN1CC[C@]23c4c5ccc(O)c4OC2C(=O)CC[C@]3(O)C1C5 (stereo partly specified)	-17%	-15%
N#CC(C#N)=NNc1ccc(OC(F)(F)F)cc1	-41%	40µM*
CCCC[C@@H](C)[C@@H](OC(=O)C[C@@H](CC(=O)O)C(=O)O)[C@H](C[C@@H](C)C[C@H](O)CCCC[C@@H](O)C[C@H](O)[C@H](C)N)OC(=O)C[C@H](CC(=O)O)C(=O)O	-14%	-18%
